The text below walks through data of PubChem BioAssay (EPA / NIEHS).

Results filed as inconclusive are left out. The source made the active and inactive calls. How the source made its calls, unless noted: active means hit-call score of the fitted dose curve at least 0.9, where 1 is the maximum; inconclusive means response in the unintended direction; inactive means score below 0.9.

Test system in the first assay: not listed separately
Briefly: CCTE_Shafer_MEA_acute_network_burst_percentage: CCTE's Neural Acute Assay for Percentage of Network Bursts, Shafer Lab (AID 2284022; active means hit-call score of the fitted dose curve at least 0.9, where 1 is the maximum; inactive means score below 0.9;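 further: curves fitted for loss so actives lower network burst percentage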). The gist of the method: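 Rat cortical cultures, DIV 13/15; 20 min equilibration, 40 min baseline, compound 0.03-40 uM, 40 min recording, 37 C. Spikes: 300-5000 Hz band-pass, threshold 8x rms noise. Readout: % change in network-burst spike fraction; loss direction vs DMSO.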
For `CCOC(=O)c1ccccc1C(=C1C=C(Br)C(=O)C(Br)=C1)c1cc(Br)c(O)c(Br)c1`, the compound was called inactive.

With `Nc1ncn([C@@H]2O[C@H](CO)[C@@H](O)[C@H]2O)c(=O)n1`, the AC50 is 8.38 µM (active).

Consider `CCCCC(CC)COC(=O)c1ccccc1O` (stereo not drawn), for which the call was inactive.

Test system in a further assay: not listed separately
Briefly: CCTE_Shafer_MEA_acute_cross_correlation_HWHM: CCTE's Neural Acute Assay for Cross Correlation at Half Width at Half Maximum, Shafer Lab (AID 2284026; active means hit-call score of the fitted dose curve at least 0.9, where 1 is the maximum; inactive means score below 0.9;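 further: hits are a decrease in cross-correlogram half width relative to DMSO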). In short, it runs like this: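 Read-out: half width at half maximum of action-potential cross-correlogram, percent change versus pre-treatment baseline, fitted in loss direction against DMSO. Rat cortical cultures, DIV 13 or 15, dosed 0.03-40 uM, 40-min recordings at 37 C.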
`CCOC(=O)c1ccccc1C(=C1C=C(Br)C(=O)C(Br)=C1)c1cc(Br)c(O)c(Br)c1`: the AC50 is 11.8 µM (active).

In the case of `Nc1ncn([C@@H]2O[C@H](CO)[C@@H](O)[C@H]2O)c(=O)n1`, the AC50 was 7.72 µM (active).

`CCCCC(CC)COC(=O)c1ccccc1O` (stereo not drawn): the compound was classed as inactive.

The target of a further assay is Estrogen receptor (Homo sapiens) (UniProt P03372). Briefly: CCTE_Deisenroth_AIME_384WELL_LUC_Active: CCTE's 384-well Estrogen Receptor Transactivation Assay with AIME metabolic competence (ERTA luciferase; metabolism positive), Deisenroth Lab (AID 2284030). In short, it runs like this: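 Readout: bioluminescent luciferase induction in VM7Luc4E2 cells 24 hour after receiving medium from a 2 h rat hepatic S9 (induced, alginate microsphere) metabolism step. Concentrations 0.002 - 200 uM; activity scaled to 17beta-estradiol positive control.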
Estrogen receptor (Homo sapiens), sequence (P03372 whole entry, looked up): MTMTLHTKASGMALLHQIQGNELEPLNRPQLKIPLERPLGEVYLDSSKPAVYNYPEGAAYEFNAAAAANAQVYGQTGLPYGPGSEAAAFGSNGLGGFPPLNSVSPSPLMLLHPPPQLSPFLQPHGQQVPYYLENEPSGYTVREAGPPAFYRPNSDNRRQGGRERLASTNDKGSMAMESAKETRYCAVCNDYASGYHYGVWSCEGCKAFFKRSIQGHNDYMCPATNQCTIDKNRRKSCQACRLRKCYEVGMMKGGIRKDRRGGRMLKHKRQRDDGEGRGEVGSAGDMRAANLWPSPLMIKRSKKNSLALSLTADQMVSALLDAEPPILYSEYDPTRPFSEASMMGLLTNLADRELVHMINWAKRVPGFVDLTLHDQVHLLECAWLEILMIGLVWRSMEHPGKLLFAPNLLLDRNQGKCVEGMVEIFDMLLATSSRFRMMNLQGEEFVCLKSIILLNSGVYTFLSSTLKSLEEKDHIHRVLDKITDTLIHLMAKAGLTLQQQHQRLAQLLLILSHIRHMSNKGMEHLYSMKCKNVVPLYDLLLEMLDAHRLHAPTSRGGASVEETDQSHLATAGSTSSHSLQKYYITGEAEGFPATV
With `CC(=O)OC(C)C`, the result was inactive.

Turning to `O=c1cc(-c2ccccc2)oc2ccccc12`, the AC50 is 45.6 µM (active).

With `C=C1C2CCC(C2)C1(C)C` (stereo not drawn), the compound was called inactive.

Regarding `O=C(C(Cl)Cl)N1CCOC12CCCCC2`, the result was inactive.

Test system in the next assay: not listed separately
The assay can be described thus: CCTE_Deisenroth_AIME_384WELL_CTox_Active: Cytotoxicity Assessment (CTOX) in CCTE's 384-well Estrogen Receptor Transactivation Assay with AIME metabolic competence (metabolism positive), Deisenroth Lab (AID 2284037).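 Further: chemicals first conditioned 2 h by alginate-bound induced rat liver S9 before cells; activity means signal loss indicating cell death.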 In short, it runs like this:
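Chemicals pre-incubated 2 hours with alginate-immobilised phenobarbital/beta-naphthoflavone-induced male Sprague Dawley rat liver S9, then conditioned medium applied 24 hour to VM7Luc4E2 cells. Viability by fluorogenic protease substrate; 10-point series 0.002 - 200 uM.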
For `CC(=O)OC(C)C`, the compound was classed as inactive.

On to `O=c1cc(-c2ccccc2)oc2ccccc12`, for which the result was inactive.

In the case of `C=C1C2CCC(C2)C1(C)C` (stereo not drawn), the compound was called inactive.

As a reminder, the AC50 is the midpoint of the concentration-response curve, whichever way the signal moves.
